Laboratory results taken from paper PMC11062922 (Nature Chemical Biology, 2023).
Like-named read-outs stand apart in the source and are kept apart here.

What was measured:
PIK3CB = test system: PIK3CB; set-up: species or system human, MV4-11 + K-562 + COLO205 + SK-N-BE2 + OVCAR-8; conditions: read-out: apparent Kd, n = 1
PIK3CD = test system: PIK3CD; set-up: species or system human, MV4-11 + K-562 + COLO205 + SK-N-BE2 + OVCAR-8; conditions: read-out: apparent Kd, n = 1
[1] = compound concentrations:100 nM and 1000 nM (sheet 'Samples')
[2] = compound concentrations: 100 nM and 1000 nM (sheet 'Samples'), CATDS: 1

## C[C@H]1CC[C@@H](C(=O)Nc2ccccc2)CN1c1cc(-c2ccc3c(N)n[nH]c3c2)nc(N)n1 [GSK2283293_KCGS]
PIK3CB; [1]
  potency estimated from few doses: 1130 nM
PIK3CD; [1]
  potency estimated from few doses: 168 nM

## Nc1ncc(-c2ccc3nccc(-c4ccncc4)c3c2)cc1S(=O)(=O)N1CCCCC1 [GSK1693850A]
PIK3CB; compound concentrations: 100 nM and 1000 nM (sheet 'Samples'), CATDS: 8.8291431205062498E-2
  potency estimated from few doses: 406 nM
PIK3CD; compound concentrations: 100 nM and 1000 nM (sheet 'Samples'), CATDS: 0.491044301139066
  potency estimated from few doses: 4.69 nM

## CCCCCc1nc2c(N)ncnc2n1CCCCC [SKF-97255]
PIK3CD; [2]
  potency estimated from few doses: 152 nM

## O=C(NCCNc1ccnc(NCc2ccc(F)cc2)n1)c1cc2ccccc2s1 [GSK1379944A]
PIK3CD; [1]
  potency estimated from few doses: 200 nM

## Cc1c(Cn2c(C)nn3c(=O)cc(N4CCO[C@H](C)C4)nc23)cccc1C(F)(F)F [GSK2373690A]
PIK3CB; [1]
  potency estimated from few doses: 6.1 nM

## CN(C1=C(c2ccccc2)C(=O)NC1=O)c1ccccc1 [SB-334860]
PIK3CD; [1]
  potency estimated from few doses: 175 nM

## CC(C)c1ccc(O)cc1Nc1ccnc2ccc(C(F)(F)F)cc12 [GW482059X]
PIK3CD; compound concentrations: 100 nM and 1000 nM (sheet 'Samples'), CATDS: 0.57570605535332697
  potency estimated from few doses: 139 nM

## Cc1cccc(-c2nc(Nc3ccc4c(cnn4C)c3)c3ccccc3n2)n1 [GW876731X]
PIK3CD; [1]
  potency estimated from few doses: 158 nM

## Cc1ccccc1Cn1ccn2c(=O)cc(N3CCOCC3)nc12 [GSK2269905A]
PIK3CB; compound concentrations: 100 nM and 1000 nM (sheet 'Samples'), CATDS: 0.94535386241692498
  potency estimated from few doses: 41.9 nM

## CSc1nn2c(=O)cc(N3CCOCC3)nc2n1Cc1cccc(Cl)c1Cl [GSK2347225A]
PIK3CB; compound concentrations: 100 nM and 1000 nM (sheet 'Samples'), CATDS: 0.69525432072765503
  potency estimated from few doses: 11.5 nM

## CC(C)N1CCN(Cc2cnc(-c3cc(-c4cccc5[nH]ccc45)cc4[nH]ncc34)o2)CC1 [GSK2269557]
PIK3CD; [2]
  potency estimated from few doses: 1.45 nM

## O=c1cc(N2CCOCC2)nc2n(Cc3ccc(F)c(Cl)c3)ccn12 [GSK2297099A]
PIK3CB; compound concentrations: 100 nM and 1000 nM (sheet 'Samples'), CATDS: 0.58054918147360901
  potency estimated from few doses: 32.5 nM
PIK3CD; [1]
  potency estimated from few doses: 150 nM

## COc1ncc(-c2cc(-c3ncc(CN4C[C@@H](C)O[C@@H](C)C4)o3)c3cn[nH]c3c2)cc1NS(C)(=O)=O [GSK2292767]
PIK3CB; compound concentrations: 100 nM and 1000 nM (sheet 'Samples'), CATDS: 0.10653178363766699
  potency estimated from few doses: 335 nM
PIK3CD; compound concentrations: 100 nM and 1000 nM (sheet 'Samples'), CATDS: 0.86289624081171401
  potency estimated from few doses: 0.614 nM

## Cc1nn2c(=O)cc(N3CCO[C@H](C)C3)nc2n1Cc1cccc(Cl)c1Cl [GSK2373693A]
PIK3CB; [2]
  potency estimated from few doses: 11.8 nM

## O=c1cc(N2CCOCC2)nc2n(Cc3cccc(Cl)c3)ccn12 [GSK2296823A]
PIK3CB; [1]
  potency estimated from few doses: 30.5 nM

## CN(C)S(=O)(=O)c1cc(-c2ccc3nccc(-c4cccc(S(N)(=O)=O)c4)c3c2)cnc1N [GSK1669921A]
PIK3CB; compound concentrations: 100 nM and 1000 nM (sheet 'Samples'), CATDS: 0.12770502550951299
  potency estimated from few doses: 777 nM
PIK3CD; compound concentrations: 100 nM and 1000 nM (sheet 'Samples'), CATDS: 0.59190161407117303
  potency estimated from few doses: 9.62 nM

## Cl.NC(=O)c1cccc(Nc2nccc(Nc3ccc(Oc4c(Cl)cccc4Cl)c(Cl)c3)n2)c1 [GW659009A]
PIK3CD; compound concentrations: 100 nM and 1000 nM (sheet 'Samples'), CATDS: 0.90760673272471903
  potency estimated from few doses: 9.83 nM

## O=C(O)C(F)(F)F.[2H]C([2H])(c1cccc(C(F)(F)F)c1C)n1c(SC)nn2c(=O)cc(N3CCOCC3)nc12 [GSK2363608B]
PIK3CB; [1]
  potency estimated from few doses: 8.69 nM
PIK3CD; [1]
  potency estimated from few doses: 146 nM
